Drawing on PubChem BioAssay (NCI), this text covers growth for 14 compounds.

The panel holds about 83,000 compounds, 20% with a hit somewhere; the sample as a whole holds those more often.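 Results are percent growth after 48 hours of single-concentration exposure. 100 means growth as in untreated cells, lower positive values show inhibition; negative values down to -100 show cell death.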 Unmarked numbers belong to inactive results. The source made the active and inactive calls. Rule for the calls: active = growth percent below 10; inactive = the rest.

Some test systems named below: HCT-15 colon; HT29 colon; SNB-75 CNS; SNB-19 CNS; U251 CNS; PC-3 prostate; SK-MEL-5 melanoma; UACC-62 melanoma; LOX IMVI melanoma; SK-MEL-28 melanoma.
Common to all, as to assay: NCI-60 one-dose screen, 48 h (100 = growth as untreated, 0 = no growth, -100 = all killed)
Common to all, as to settings: 10 µM unless noted

Consider `CCCCCCCC/C=C\CCCCCCCCOc1cccc(CC(=O)NCC[N+]2(C)CCCC2)c1`, for which the growth with HCT-15 colon is 98.7%; in the assay on HT29 colon, 38.5%; in the assay with SNB-75 CNS, 53.3%; with SNB-19 CNS, 62.6%; in the assay on U251 CNS, 53.5%; in the assay with PC-3 prostate, 36.3%. For the same compound, the growth was 94.1% in the assay with SK-MEL-5 melanoma, 71.7% with UACC-62 melanoma, 87% in the assay with LOX IMVI melanoma and 98.6% with SK-MEL-28 melanoma.
With `COc1ccc(-c2nn(-c3ccc(NC(=O)c4ccc(Cl)c(Cl)c4)cc3)cc2-c2ccncc2)cc1Cl`, the growth in the assay with HCT-15 colon was -1.71% (active); with HT29 colon, -27.7% (active); in the assay with SNB-75 CNS, 59.4%; in the assay on SNB-19 CNS it was 56.7%; in the assay with U251 CNS, 25%; in the assay with PC-3 prostate, 26.7%. Besides, the values for the growth in the assay with SK-MEL-5 melanoma and in the assay with UACC-62 melanoma were 5.09% (active) and 24.5%, respectively.
Regarding `O=C1/C(=C/c2ccc([N+](=O)[O-])cc2)Oc2ccc(O)cc21`, the growth is 84.3% in the assay with HCT-15 colon; 46.8% with HT29 colon; 95.7% in the assay on SNB-75 CNS; 90.7% with SNB-19 CNS; 63.6% in the assay with U251 CNS; 87.9% in the assay with PC-3 prostate. Besides, the growth was 86.8% in the assay on SK-MEL-5 melanoma, 41.4% in the assay on UACC-62 melanoma and 60% with LOX IMVI melanoma.
For the compound `COc1cc(/C=C/C(=O)C(=Cc2ccc(F)c(F)c2)C(=O)/C=C/c2ccc(O)c(OC)c2)ccc1O`, the growth is 26% in the assay with HCT-15 colon; -31.4% (active) in the assay with HT29 colon; 38.3% in the assay with SNB-75 CNS; 63.1% in the assay with SNB-19 CNS; 18.8% in the assay on U251 CNS; 30.7% with PC-3 prostate. The growth in the assay with SK-MEL-5 melanoma is 40.9%; in the assay on UACC-62 melanoma it was 32.3%; in the assay with LOX IMVI melanoma, -82.5% (active).
Take `CCCCC1COc2cccc3c(SCC(=O)N(C)c4cccc5ccccc45)cc[n+]1c23` (stereo not given): the growth in the assay on HCT-15 colon is 94.3%; in the assay with HT29 colon, 103%; in the assay with SNB-75 CNS, 104%; in the assay with SNB-19 CNS, 98.7%; with U251 CNS, 99.3%; in the assay on PC-3 prostate it was 95.8%. The growth with SK-MEL-5 melanoma is 98.5%; with UACC-62 melanoma, 99.9%; in the assay on LOX IMVI melanoma, 91.2%.
As to `COc1ccc(/C=N/OCC(O)CN2CCC(O)CC2)cc1OC1CCCC1` (stereo not given), the growth was 109% in the assay on HCT-15 colon; 104% in the assay on HT29 colon; 80% in the assay on SNB-75 CNS; 95.9% with SNB-19 CNS; 103% in the assay on U251 CNS; 94.7% in the assay on PC-3 prostate. For the same compound, the growth with SK-MEL-5 melanoma is 98.8%; in the assay on UACC-62 melanoma, 103%; in the assay on LOX IMVI melanoma, 105%; in the assay with SK-MEL-28 melanoma it was 105%.
`c1ccc2cc(Cn3c(-c4ccc5ccccc5c4)[n+](Cc4ccc5ccccc5c4)c4ccccc43)ccc2c1`: the growth in the assay with HCT-15 colon is -74.6% (active); with HT29 colon, -71.7% (active); with SNB-75 CNS it was -69.5% (active); in the assay on SNB-19 CNS, -76.4% (active); with U251 CNS it was -78.6% (active); with PC-3 prostate, -57.8% (active). Also, the growth was -97.2% (active) in the assay on SK-MEL-5 melanoma, -87.8% (active) in the assay on UACC-62 melanoma, -98.8% (active) in the assay with LOX IMVI melanoma and -55.3% (active) in the assay with SK-MEL-28 melanoma.
With `COc1cccc(OC)c1OC(=O)c1ccccc1`, the growth was 109% in the assay with HCT-15 colon; 107% in the assay with HT29 colon; 82.5% in the assay with SNB-75 CNS; 104% in the assay on SNB-19 CNS; 94.8% with U251 CNS; 106% in the assay on PC-3 prostate. Further, the growth is 96% in the assay on SK-MEL-5 melanoma, 97.1% in the assay with UACC-62 melanoma, 92.7% with LOX IMVI melanoma and 98.2% in the assay with SK-MEL-28 melanoma.
As for `Nc1cc2[nH]c(=O)c3ccccc3c2cc1Br`, the growth in the assay on HCT-15 colon was 52.6%; in the assay with HT29 colon, 111%; in the assay on SNB-75 CNS, 57%; in the assay on SNB-19 CNS it was 93.6%; in the assay on U251 CNS, 84%; in the assay with PC-3 prostate it was 81.5%. Besides, the growth with SK-MEL-5 melanoma was 67.2%; with UACC-62 melanoma, 80.7%; in the assay with LOX IMVI melanoma, 74.5%; in the assay with SK-MEL-28 melanoma, 97.8%.
On to `CCN(CC)c1ccc2c(c1)OS(=O)(=O)N=C2`, for which the growth was 102% in the assay on HCT-15 colon; 111% with HT29 colon; 87.9% in the assay with SNB-75 CNS; 101% in the assay on SNB-19 CNS; 99.3% in the assay on U251 CNS; 100% with PC-3 prostate. Further, the growth in the assay on SK-MEL-5 melanoma is 99.5%; in the assay with UACC-62 melanoma it was 101%; in the assay on LOX IMVI melanoma it was 89.2%; in the assay with SK-MEL-28 melanoma it was 105%.
With `c1ccc(-c2n(Cc3ccc4ccccc4c3)c3ccccc3[n+]2Cc2ccc3ccccc3c2)cc1`, the growth in the assay with HCT-15 colon was -31.9% (active); in the assay with HT29 colon, -68.1% (active); in the assay on SNB-75 CNS, -43.9% (active); with SNB-19 CNS, -16.4% (active); in the assay on U251 CNS it was -73.3% (active); in the assay on PC-3 prostate, -30.5% (active). Also, the growth in the assay with SK-MEL-5 melanoma is -98.1% (active); in the assay on UACC-62 melanoma, -82.9% (active); with LOX IMVI melanoma, -97.3% (active); with SK-MEL-28 melanoma it was -43.7% (active).
Take `CCCCCCCC/C=C\CCCCCCCCOc1cccc(CC(=O)NCC[N+]2(C)CCCCC2)c1`: the growth in the assay on HCT-15 colon was 102%; with HT29 colon, 27%; with SNB-75 CNS, 50.7%; in the assay with SNB-19 CNS, 56.7%; in the assay on U251 CNS, 51.6%; in the assay on PC-3 prostate it was 22.1%. In addition, the growth was 89.4% with SK-MEL-5 melanoma, 70.1% in the assay with UACC-62 melanoma, 74.5% with LOX IMVI melanoma and 98.7% with SK-MEL-28 melanoma.
Take `COC(=O)c1c2c(c(C)[n+]([O-])c1C)C(=O)C=C(NCc1cccc(OC)c1)C2=O`: the growth is -74.8% (active) in the assay with HCT-15 colon; 2.57% (active) in the assay with HT29 colon; -97.7% (active) in the assay on SNB-75 CNS; -88.4% (active) in the assay with SNB-19 CNS; -39.3% (active) in the assay on U251 CNS; -2.04% (active) with PC-3 prostate. For the same compound, the growth in the assay with SK-MEL-5 melanoma is -97.2% (active); with UACC-62 melanoma, -68.1% (active); with LOX IMVI melanoma it was -79.7% (active); in the assay with SK-MEL-28 melanoma, -22.3% (active).
Turning to `COc1cc2cc(Oc3ccc(NC(=O)Nc4cccc(C(F)(F)F)c4)cc3)c(C)nc2cc1OCCN1CCCCC1`, the growth is -81.9% (active) in the assay with HCT-15 colon; -81.7% (active) with HT29 colon; -70.3% (active) with SNB-75 CNS; -55.1% (active) in the assay on SNB-19 CNS; -82.4% (active) in the assay on U251 CNS; -54.6% (active) in the assay with PC-3 prostate. The growth with SK-MEL-5 melanoma is -94.1% (active); in the assay on UACC-62 melanoma it was -74.2% (active); with LOX IMVI melanoma, -94.3% (active); in the assay on SK-MEL-28 melanoma it was -92.1% (active).
